# Screening data: PubChem BioAssay, National Center for Advancing Translational Sciences (NCATS)
# Only some compounds are listed: those with a hit (about 9.3% of all), similar ones and a draw of the others.
# ELG1 genotoxic: qHTS screen for small molecules that induce genotoxicity in human embryonic kidney (HEK293T) cells expressing luciferase-tagged ELG1; HEK293T ELG1-luciferase reporter, luminescence, 16 h; Potency, µM (series often up to 46 µM), for inactives: top-dose activity change, positive = activation, most hits filed as activators; 330,000 tested, 1.3% active; AID 504466, 2011; note: % of control where 0% means no effect; nearly all actives have a fitted effect of over 60% in size
#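 Quantitative HTS format in 1536-well plates. HEK293T ELG1-luciferase reporter cells receive test compound and are incubated 16 hr at 37 °C, 5% CO2; ONE-Glo added, 30 min room temperature, then luminescence read.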
# SMN2 splice enh: qHTS Assay for Enhancers of SMN2 Splice Variant Expression | Potency, µM (top dose mostly 46.1 µM), for inactives: top-dose activity change, positive = activation, most hits filed as activators | AID 1458, 2008 | HEK293 SMN2-luciferase splicing reporter, luminescence, 30-36 h | 210,000 tested, 2.8% active; note: % of control where 0% means no effect; nearly all actives have a fitted effect of over 55% in size
#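 HEK293 cells carry an SMN2 minigene-luciferase reporter in which exon 7 inclusion puts luciferase in frame. Cells were seeded at 2000 cells/well, attached for 10-12 hours, then exposed to compounds for 30-36 hours at 37C before ONE-Glo luminescence.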
# Rab9 prom act: qHTS Assay for Rab9 Promoter Activators. Huh7 Rab9 promoter-luciferase reporter, luminescence, 24 h. Potency, µM (titrated, usually from 9.22 µM), for the others: at the highest dose activation, negative = inhibition, most hits filed as activators. 320,000 tested, 2.8% active. AID 485297, 2010; note: % of control where 0% means no effect; nearly all actives have a fitted effect of over 60% in size
#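 Stable Rab9-luc Huh7, 1500 cells/well, 2 h settle; cmpd in DMSO, 24 h, 37 °C/5% CO2; luciferase reagent 10 min RT; luminescence.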
# ELG1 repair inh: qHTS screen for small molecules that inhibit ELG1-dependent DNA repair in human embryonic kidney (HEK293T) cells expressing luciferase-tagged ELG1. 330,000 tested, 2.3% active. HEK293T ELG1-luciferase reporter, luminescence, 16 h; DNA damage induced by 5-fluorouridine. Potency, µM (top dose mostly 46.1 µM), for the others: top-dose activity change, negative = inhibition, most hits filed as inhibitors; note: % is set by controls: 0 for no effect and ±100 for the full control effect; nearly all actives have a fitted effect of over 55% in size
#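 In this reporter screen, reduction of luminescence relative to DMSO vehicle indicated activity. Compounds and 5-fluorouridine were added together to 2,000 cells per well, incubated for 16 hr at 37 °C, then developed with ONE-Glo.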
# FLuc counter: qHTS profiling assay for firefly luciferase inhibitor/activator using purifed enzyme and Km concentrations of substrates (counterscreen for miR-21 project); Luciferin 4-monooxygenase (Photinus pyralis), P08659; purified FLuc, Km substrates, luminescence inhibition; Potency, µM (titrated, usually from 57.5 µM), for the others: top-dose activity change, negative = inhibition, usual class: inhibitors; 360,000 tested, 6.9% active; AID 588342, 2011;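 note: plate controls were vehicle for no effect and reference inhibitor for full effect; nearly all actives have a fitted effect of over 55% in size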
# Target sequence (P08659 whole entry, looked up): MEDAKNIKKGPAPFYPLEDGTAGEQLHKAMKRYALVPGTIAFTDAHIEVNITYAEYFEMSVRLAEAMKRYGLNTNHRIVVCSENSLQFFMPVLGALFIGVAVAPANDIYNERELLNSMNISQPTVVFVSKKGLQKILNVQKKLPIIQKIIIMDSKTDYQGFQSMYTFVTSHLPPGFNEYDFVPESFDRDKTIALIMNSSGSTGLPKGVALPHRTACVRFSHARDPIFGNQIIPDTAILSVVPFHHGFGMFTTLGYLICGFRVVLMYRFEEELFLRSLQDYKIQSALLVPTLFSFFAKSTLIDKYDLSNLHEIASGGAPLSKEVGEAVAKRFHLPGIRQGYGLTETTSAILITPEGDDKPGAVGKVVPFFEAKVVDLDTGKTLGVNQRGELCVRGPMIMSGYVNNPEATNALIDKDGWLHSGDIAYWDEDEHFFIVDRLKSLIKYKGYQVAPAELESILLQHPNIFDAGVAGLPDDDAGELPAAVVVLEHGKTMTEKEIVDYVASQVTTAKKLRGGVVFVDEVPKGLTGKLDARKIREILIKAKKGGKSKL
#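 Biochemical qHTS of compounds, final roughly 60 µM downward over six points, against 10 nM purified firefly luciferase using Km concentrations of substrates (10 uM D-luciferin, 10 uM ATP) in Tris acetate pH 7.5 buffer; luminescence output.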
# NPC1 prom act: qHTS Assay for NPC1 Promoter Activators; Huh7 NPC1 promoter luciferase reporter, 24 h; Potency, µM (highest dose often 9.22 µM), for the others: top-dose activation, usual class: activators; 320,000 tested, 2.4% active; AID 485313, 2010; note: % of control where 0% means no effect; nearly all actives have a fitted effect of over 60% in size
#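 Stable NPC1-promoter luciferase Huh7 line; cpd (DMSO) 24 h, 37 °C, 5% CO2; Amplite luciferase reagent 10 min RT; luminescence readout. qHTS format.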
# The depositor's hits bear a star; ? = inconclusive; nt = not tested or not shown. Calls come from the whole dose curve; as a rule, active = well fitted curve in the direction sought with a large enough effect; inconclusive = small, poorly fitted or top-dose-only effect, or another doubt; inactive = no such curve, though single readings can be large; an effect the other way counts as inactive or inconclusive. Potency is the fitted concentration of half-maximal effect.
SMILES,ELG1 genotoxic,SMN2 splice enh,Rab9 prom act,ELG1 repair inh,FLuc counter,NPC1 prom act
CCOC(=O)c1c(NC(=O)CN2C(=O)NC(C)(c3ccc(Cl)cc3)C2=O)sc(C(=O)NC)c1C (configuration not stated),-4.4%,5.6%,1.9%,18.4µM*,-1.1%,1.3%
N#C/C(=N\Nc1ccccc1[N+](=O)[O-])C(=N)N1CCCCC1,?,3.16µM*,0.282µM*,?,2.39µM*,0.562µM*
CC(C)COc1ccc(C(=O)Nc2ccccc2[N+](=O)[O-])cc1,?,15.8µM*,?,?,?,?
Cc1ccccc1NC(=O)COc1ccc2oc3c(c2c1)CCCC3,nt,-2.0%,nt,nt,-1.6%,nt
CCOC(=O)c1c(C)[nH]c(C)c1S(=O)(=O)NCCc1cccs1,1.9%,nt,10.9%,14.1%,-2.3%,-2.4%
CCOC(=O)c1ccc(NS(=O)(=O)c2ccc(Cl)nc2)cc1,0.1%,-14.8%,-3.9%,-14.8%,?,-2.0%
CSc1nnc(NC(=O)c2cccc(S(=O)(=O)N3CCOCC3)c2)s1,11.3%,nt,23.2%,-6.2%,?,14.8%
Cc1ccc(C(=O)N/N=C\c2cccc(OC(=O)c3cccc(F)c3)c2)cn1,17.8%,nt,-0.6%,-4.3%,8.49µM*,4.3%
Cc1nn(-c2ccc(Cl)nn2)c(=O)c2ccccc12,?,?,?,?,16.9µM*,17.7%
O=C(Nc1ccc(Cl)c(Cl)c1)c1ccc(Cn2cc(Cl)cn2)cc1,6.5%,-87.0%,28.4%,-13.7%,19µM*,21.2%
CCn1c(-c2ccc(F)cc2)cnc1SCC(=O)N1CCCCC1C (configuration not stated),6.51µM*,1.3%,?,?,10.7µM*,?
O=C1Nc2ccc(S(=O)(=O)NCC3CCCO3)c3cccc1c23 (configuration not stated),8.8%,nt,3.5%,-7.3%,-2.2%,-3.9%
COc1ccc(/C=N/NC(=O)c2cc(C(C)(C)C)[nH]n2)cc1COc1ccc(F)cc1F,-16.5%,-14.8%,-5.1%,16.4µM*,-13.9%,-4.4%
Cc1cccc(N2CCN(S(=O)(=O)c3c(C)nc4scc(C)n4c3=O)CC2)c1C,-18.9%,4.3%,-0.8%,25.9µM*,2.4%,-4.3%
CCOC(=O)c1cnc(SCC(=O)c2ccc(Cl)cc2)nc1N,?,-8.8%,1.4%,?,-2.4%,9.1%
C=CC[C@@H](Cc1ccc(F)cc1)C(=O)OC[C@H]1CCCN1C(=O)[C@H](CC=C)CC(=O)N[C@H](CO)Cc1ccccc1,-7.3%,nt,nt,23.1µM*,nt,nt
COc1ccc2c(=O)c3c(=O)n(Cc4ccco4)c(-c4cc(OC)c(OC)c(OC)c4)nc3oc2c1,-3.6%,4.6%,-13.2%,13µM*,-5.1%,-2.1%
CC(C)C(=O)Nc1ccc(NC(=O)c2ccc3c(c2)OCO3)cc1,?,nt,9.2%,?,-5.4%,5.1%
O=C(NC(=O)N1CCN(c2cccc(Cl)c2)CC1)c1ccc(Cl)cc1,4.0%,nt,-3.2%,4.1%,-0.8%,-3.5%
CC(=O)N1CCc2c(sc(NC(=O)CSc3ccccc3)c2-c2nc3ccccc3s2)C1,nt,nt,nt,nt,-4.1%,nt
CC(=O)c1cccc(NC(=O)c2cc(C)nc3c2c(C)nn3-c2cccc(Cl)c2C)c1,nt,nt,nt,nt,-1.6%,nt
O=C(COC(=O)Cn1cnc2ccccc2c1=O)Nc1ccccc1OC(F)F,1.2%,nt,nt,-3.8%,nt,nt
COc1ccc(-c2c[n+]3c(n2-c2ccc(C)cc2)CCCCC3)cc1,-8.3%,nt,-50.2%,0.92µM*,-0.4%,-34.4%
Cc1cc(C)c(S(=O)(=O)NC(C)C)c(C)c1-n1cnnn1,-5.4%,nt,3.9%,-11.2%,-0.3%,-7.9%
